High-throughput results deposited in PubChem by National Center for Advancing Translational Sciences (NCATS).
MARV entry inh = qHTS for inhibitors of binding or entry into cells for Marburg Virus; Marburg virus pseudotyped entry inhibition, cell reporter; Potency, µM (titrated, usually from 37.8 µM), inactives show at the top dose activity change, negative = inhibition, hits mostly inhibitors; hit rate 1.8% among 300,000; calls by dose curve; tested in HEK293 cells; also: potency is read from the fitted curve at half-maximal effect; % is scaled to controls: 0 for no effect and ±100 for the full control effect
Shiga toxin inh = A qHTS for Small Molecule Inhibitors of Shiga Toxin; Vero cells, Shiga toxin protein synthesis inhibition reporter; hit rate 9.2% among 290,000; AID 2315, 2010; inhibition, % at 38.7 µM; in the data active = inhibition mostly above about 28%, no sharp cut-off; inactive = mostly below about 43%; also: 0% is about no effect
Cycloheximide cs = Cycloheximide Counterscreen for Small Molecule Inhibitors of Shiga Toxin; cell reporter, cycloheximide protein synthesis inhibition counterscreen; max response, %; hit rate 12% among 300,000; AID 2314, 2010; in the data active = max response mostly above about 13%, no sharp cut-off; inactive = mostly below about 14%; also: read at 38.3 µM for the half of the compounds with a filed dose; 0% is about no effect
LASV entry inh = qHTS for Inhibitors of binding or entry into cells for Lassa Virus; Lassa virus pseudotype entry inhibition, cell reporter; Potency, µM (highest dose often 37.9 µM), for inactives: at the highest dose activity change, negative = inhibition, actives largely listed as inhibitors; hit rate 1.2% among 300,000; calls by dose curve; tested in HEK293 cells; also: potency is read from the fitted curve at half-maximal effect; % is scaled to controls: 0 for no effect and ±100 for the full control effect; nearly all actives have a fitted effect of over 50% in size
FMDV antiviral = High Throughput Screening for Foot and Mouth Disease Virus Antivirals; hit rate 1.2% among 410,000; AID 1159524, 2015; Potency, µM (series often up to 57.9 µM), for the others: at the highest dose activity change, negative = inhibition, most hits filed as inhibitors; FMDV antiviral cell-based qHTS; calls by dose curve; tested in HEK293T cells; also: read-out not given here; potency is read from the fitted curve at half-maximal effect; % is scaled to controls: 0 for no effect and ±100 for the full control effect; nearly all actives have a fitted effect of over 45% in size
HCV inhibitor = qHTS Assay for Inhibitors of Hepatitis C Virus (HCV). AID 651820, 2012. Huh7.5.1 HCVcc-Cre infection, luciferase reporter, 44 h. hit rate 3.4% among 340,000. Potency, µM (top dose mostly 41.8 µM), inactives show top-dose activity change, negative = inhibition, actives largely listed as inhibitors; active = well fitted inhibition curve with a large enough effect; inconclusive = small, poorly fitted or top-dose-only effect, or another doubt; inactive = no such curve, though single readings can be large or run the other way; also: potency is read from the fitted curve at half-maximal effect; % is scaled to controls: 0 for no effect and ±100 for the full control effect
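Infectious HCVcc-Cre (~0.5 moi) was added to cells just after compound, with cells seeded 4 h earlier at 1,000 per well. Luciferase activity after 44 h culture reported infection; substrate was incubated 15 min at room temperature before reading.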
* marks the source's active call; other numbers are inactive results; ? = inconclusive; / = no result given; [ ] = dose if it differs, or a comment. The list is not random: actives were taken first. Their share in the collection is about 13%.

SMILES	MARV entry inh	Shiga toxin inh	Cycloheximide cs	LASV entry inh	FMDV antiviral	HCV inhibitor
CN(Cc1ccon1)Cc1cn(C)nc1-c1cccc(Cl)c1	-5.0%[46.1 µM]	70.6	33.4*	13.2%	-11.8%	-0.7%
COc1cc(/C=N/Nc2nc(C)nc3c2cnn3-c2ccccc2)ccc1O	11.2µM*	-1.8	-2.4	?	-1.3%	11.2µM*
Cc1ccc(N/C=C(/C#N)c2ccsc2)cc1	-26.1%	131.8*	41.0*	-27.5%	10.4%	?
C/C(=N\NC(=O)c1ccc([N+](=O)[O-])cc1)c1cccc([N+](=O)[O-])c1	-19.9%[46.1 µM]	3.2	10.8	-6.4%[46.1 µM]	2.3%	8.4%
COc1ccc(NC(=O)c2sc3nc(C)cc(C)c3c2N)c(OC)c1	/	/	/	/	6.0%	-9.0%
CN(C(=O)CSc1nc2cc([N+](=O)[O-])ccc2n1-c1ccc(F)cc1)C1CCS(=O)(=O)C1 (stereo not given)	-8.7%	1.4	-1.2	2.8%	-12.1%	?
O=C(NCc1ccccc1F)c1cccs1	11.4%	26.3	-2.0	0.1%	16.1%	8.7%
CC1=C(c2ccc(C)c(C)c2)S(=O)(=O)N=C1N1CCC(C(=O)N2CCC(C)CC2)CC1	/	/	/	-0.8%[46.1 µM]	-16.3%	/
Cc1cnc(C(=O)Nc2ccc(N3CCOCC3)cc2)cn1	?	66.4*	22.2*	28.2%[14.3 µM]	70.0%	0.5%
COC(=O)c1ccc(NC(=S)N2CCN(Cc3ccc(Cl)cc3)CC2)cc1	?	17.7	11.0	-1.1%	-26.5%	?
O=S(=O)(c1ccc(Br)cc1)c1nc(-c2ccco2)oc1SCc1ccccc1Cl	-10.1%[46.1 µM]	/	/	-13.9%[46.1 µM]	-5.4%	/
O=c1c2ccccc2nc2n1C(CSCc1ccc(Cl)cc1Cl)CS2 (stereo not given)	?	35.9	-2.5	-25.8%	17.8µM*	-4.3%
CCC(=NCCOc1ccc(Cl)cc1)c1c(O)n(C)c(=O)n(C)c1=O	-24.2%	-2.1	-1.2	1.9%	25.1µM*	14.4%
CC[C@H](C)[C@@H](NC(=O)O[C@@H]1C(=O)c2cc(OC)ccc2O[C@H]1c1ccc(OC)c(Br)c1)C(=O)OC	15.1%[14.2 µM]	-10.5	5.9	-1.5%	-17.6%	?
O=C(NC(=S)Nc1cccnc1)c1cccc(Br)c1	?	63.4*	17.2*	1.4%[46.1 µM]	0.0%	-5.7%
CN(C)S(=O)(=O)c1cc(NC(=O)CNCc2ccccc2)ccc1Cl	?	66.9*	41.1*	-25.4%[46.1 µM]	20.6%	?
CCC(CC)C(=O)Nc1cc(C(=O)NCCc2ccccc2)ccc1Cl	4.3%	16.0	32.8*	-24.7%	/	-10.9%
CCCCCC(=O)Nc1cccc(C2=NOC3(C2)C[C@@H](C(N)=O)N(C(=O)Cc2ccc([N+](=O)[O-])cc2)C3)c1 (stereo not given in full)	/	-5.9	-2.8	/	0.0%	-13.4%
CCOc1ccc(CCNC(=O)CN2CCN(Cc3ccccc3F)C2=O)cc1OCC	?	-3.8	-3.2	?	5.5%	11.2µM*
O=C(NCCc1ccccc1)c1ccccc1Cl	11.2µM*	6.2	13.3*	?	-54.0%	-11.5%
O=c1cc2[nH]c3ccccc3c(=O)n2nc1-c1ccccc1	?	63.6	24.9*	-1.9%	17.5%	-8.1%
Cc1ccc(-c2ccc(SCC(=O)NCC3CCCO3)nn2)cc1 (stereo not given)	3.4%[46.1 µM]	36.3	15.8	-12.5%	24.3%	-4.1%
COc1ccc(CNC(=O)c2cc(-c3ccc(OC)cc3)on2)cc1	?	/	/	-1.2%[46.1 µM]	-7.3%	/
COc1ccc(Cc2noc(CN3CCN(C4CCc5ccccc5C4)CC3)n2)cc1OC (stereo not given)	?	-10.0	-4.0	-27.0%	20µM*	?
CC(C)(C)c1ccc(C(=O)NCC(=O)OCC(=O)Nc2ccc3c(c2)OCCO3)cc1	6.7%	15.9	11.7*	13.9%	0.0%	15.7%
SMILES	MARV entry inh	Shiga toxin inh	Cycloheximide cs	LASV entry inh	FMDV antiviral	HCV inhibitor
CSc1nc2ccc3nc(NC(=O)C4COc5ccccc5O4)sc3c2s1 (stereo not given)	/	22.4	5.1	/	-15.9%	-25.9%
COc1ccc(Cn2c(O)c(/C=N/NC(=O)c3ccccc3)c(=O)[nH]c2=O)cc1	/	74.9*	37.3*	/	-16.8%	-13.6%
CN1CCC(Oc2ccccc2Sc2ccc(C(F)(F)F)cc2)CC1	?	-16.9	-6.5	11.6µM*	-24.5%	11.2µM*
Cc1nc2ccccc2n1S(=O)(=O)c1ccc(S(=O)(=O)N2CCCCCC2)cc1	-3.9%	27.5	3.0	5.8%	13.4%	23.8%
S=C(NCC1CCCO1)NC12CC3CC(CC(C3)C1)C2 (stereo not given)	17.0%[46.1 µM]	-2.8	-3.6	/	13.6%	9.0%
O=C(NNC(=O)c1cccc2ccccc12)c1ccco1	0.1%	-12.8	3.4	-2.6%	5.5%	24.5%
Oc1[nH]c2ccc(Br)cc2c1N=NC(=S)Nc1ccc(F)cc1	?	-8.2	-2.7	?	25.0%	?
CC(Sc1nnc(-c2ccccc2F)n1N)C(=O)NCC1CCCO1 (stereo not given)	-10.3%	/	/	24.9%	0.0%	?
CC(C)Oc1cc(S(=O)(=O)N2CCCCC2)ccc1N	2.8%[46.1 µM]	-4.4	11.5	-7.7%[46.1 µM]	11.1%	-23.6%
Cn1c(CC(=O)Nc2ccccc2)nnc1SCC(=O)Nc1ccc(N2CCOCC2)cc1	15.1%[46.1 µM]	29.3	39.3*	6.5%[46.1 µM]	25.9%	17.3%
CC(=O)c1ccc(N(C(=O)Cn2nnc3ccccc32)C(C(=O)NCc2ccccc2)c2ccccn2)cc1 (stereo not given)	?	76.4*	47.4*	-3.7%	48.4%	5.2%
O=C(Nc1nc2c(F)cc(F)cc2s1)c1ccc([N+](=O)[O-])o1	/	50.5*	25.6*	/	-3.6%	-16.5%
CCn1ccnc1CNC(=O)C1CCC(=O)N(Cc2ccccc2F)C1 (stereo not given)	4.4%	-3.8	-0.6	-0.8%	-12.1%	-4.9%
CN(C(=O)/C=C/c1cnc2ccccc2c1)C1CCCCC1	?	69.5*	25.8*	?	-25.4%	-14.0%
O=C(O)CN1C(=O)/C(=C\c2cccc(OCc3ccc(Cl)cc3Cl)c2)SC1=S	25.4%[46.1 µM]	67.6*	22.4*	-12.2%[46.1 µM]	2.8%	-4.4%
CCOC(=O)c1cc(-c2ccc(OC)cc2)n[nH]1	/	100.7*	69.4*	/	76.6%	-0.2%
O=C(O)C1CCN(C(=O)c2ccco2)CC1	?	7.0	-4.1	-2.9%[46.1 µM]	4.9%	-3.7%
CC1(C(=O)N/N=C/c2ccccc2)CC1(Br)Br (stereo not given)	3.1%	16.4	17.6	4.6%	0.0%	18.3%
COc1ccc(NC(=O)/C(C#N)=C\c2ccc(N3CCOCC3)o2)cc1	?	60.7	23.8*	?	13.0%	?
COc1ccc(C(=O)Nc2cc3c4c(c2)CC(=O)N4CCC3)cc1	0.1%	/	/	3.2%	22.6%	2.24µM*
